Measurements as given in PubChem BioAssay AID1159580 (chemical genetic matrix, 2015).
Values joined by “and” are separate entries in the source; they are usually repeats but may differ in a detail not shown here. Identical values can stand only once. The campaign covered roughly 5,500 compounds. About 2,000 (36%) were called active. Inconclusive results (about 18%) are left out. Rule as the data show it: active = normalized growth mostly below about 0.91 (no sharp cut-off); inconclusive = no clear call, values can overlap the other calls; inactive = mostly above about 0.92. The list shows a part of the results.

Assay: chemical genetic growth profiling, strain panel (AID 1159580);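 also: tested at 20 µM; growth read once vehicle control cultures reached saturation at 30 °C; 1 = growth at the plate median or of vehicle wells; lower values mean less growth of the strain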
Settings: growth OD

Measured: normalized growth

OCC(S)CS (stereo not given)
active: S. cerevisiae deletion strains, locus YJR043C, strain POL32, stronger effect = lower value 1.3 [resistant] | S. cerevisiae deletion strains, locus YOR069W, strain VPS5, stronger effect = lower value 1.14 [resistant]
inactive: S. cerevisiae deletion strains, locus YAL013W, strain DEP1, stronger effect = lower value 0.987 | S. cerevisiae deletion strains, locus YBR021W, strain FUR4, stronger effect = lower value 0.999 | S. cerevisiae deletion strains, locus YBR229C, strain ROT2, stronger effect = lower value 0.96 | S. cerevisiae deletion strains, locus YCL029C, strain bik1, stronger effect = lower value 0.983 | S. cerevisiae deletion strains, locus YDL035C, strain GPR1, stronger effect = lower value 0.979 | S. cerevisiae deletion strains, locus YDL074C, strain BRE1, stronger effect = lower value 0.963 | S. cerevisiae deletion strains, locus YDL101C, strain DUN1, stronger effect = lower value 0.985 | S. cerevisiae deletion strains, locus YDL134C, strain PPH21, stronger effect = lower value 0.976 | S. cerevisiae deletion strains, locus YDL185W, strain tfp1, stronger effect = lower value 0.935 | S. cerevisiae deletion strains, locus YDL192W, strain arf1, stronger effect = lower value 0.964 | S. cerevisiae deletion strains, locus YDR101C, strain arx1, stronger effect = lower value 0.978 | S. cerevisiae deletion strains, locus YDR150W, strain NUM1, stronger effect = lower value 0.981 | S. cerevisiae deletion strains, locus YDR162C, strain NBP2, stronger effect = lower value 0.966 | S. cerevisiae deletion strains, locus YDR318W, strain mcm21, stronger effect = lower value 1 | S. cerevisiae deletion strains, locus YDR388W, stronger effect = lower value 0.982 | S. cerevisiae deletion strains, locus YDR502C, strain sam2, stronger effect = lower value 0.974 | S. cerevisiae deletion strains, locus YER110C, stronger effect = lower value 0.983 | S. cerevisiae deletion strains, locus YER155C, strain BEM2, stronger effect = lower value 0.999 | S. cerevisiae deletion strains, locus YER167W, strain BCK2, stronger effect = lower value 1.02 | S. cerevisiae deletion strains, locus YGL078C, strain dbp3, stronger effect = lower value 0.992 | S. cerevisiae deletion strains, locus YGL086W, strain mad1, stronger effect = lower value 1.01 | S. cerevisiae deletion strains, locus YGL248W, strain PDE1, stronger effect = lower value 0.972 | S. cerevisiae deletion strains, locus YGR078C, strain PAC10, stronger effect = lower value 0.972 | S. cerevisiae deletion strains, locus YGR135W, strain pre9, stronger effect = lower value 0.962 | S. cerevisiae deletion strains, locus YGR229C, strain SMI1, stronger effect = lower value 0.986 | S. cerevisiae deletion strains, locus YGR252W, strain gcn5, stronger effect = lower value 0.949 | S. cerevisiae deletion strains, locus YHR030C, strain SLT2, stronger effect = lower value 1.01 and 0.959 | S. cerevisiae deletion strains, locus YHR079C, strain IRE1 (second series), stronger effect = lower value 1.01 | S. cerevisiae deletion strains, locus YHR079C, strain IRE1, stronger effect = lower value 0.931 | S. cerevisiae deletion strains, locus YHR094C, strain hxt1, stronger effect = lower value 0.98 | S. cerevisiae deletion strains, locus YHR129C, strain ARP1, stronger effect = lower value 1 | S. cerevisiae deletion strains, locus YHR200W, strain rpn10, stronger effect = lower value 0.974 | S. cerevisiae deletion strains, locus YIL066C, strain RNR3, stronger effect = lower value 0.967 | S. cerevisiae deletion strains, locus YIL073C, strain SPO22, stronger effect = lower value 1.03 | S. cerevisiae deletion strains, locus YIL125W, strain kgd1, stronger effect = lower value 0.966 | S. cerevisiae deletion strains, locus YIR030C, strain dcg1, stronger effect = lower value 0.989 | S. cerevisiae deletion strains, locus YJL095W, strain BCK1, stronger effect = lower value 1.01 and 0.978 | S. cerevisiae deletion strains, locus YJL134W, strain LCB3, stronger effect = lower value 0.994 | S. cerevisiae deletion strains, locus YJL168C, strain set2, stronger effect = lower value 0.984 | S. cerevisiae deletion strains, locus YJL187C, strain SWE1 (second series), stronger effect = lower value 0.973 | S. cerevisiae deletion strains, locus YJR066W, strain TOR1, stronger effect = lower value 0.933 | S. cerevisiae deletion strains, locus YJR075W, strain HOC1, stronger effect = lower value 0.974 | S. cerevisiae deletion strains, locus YKL009W, strain mrt4, stronger effect = lower value 1 | S. cerevisiae deletion strains, locus YKL068W, stronger effect = lower value 0.984 | S. cerevisiae deletion strains, locus YKL085W, strain MDH1 (second series), stronger effect = lower value 1.04 | S. cerevisiae deletion strains, locus YKL085W, strain MDH1, stronger effect = lower value 1.04 | S. cerevisiae deletion strains, locus YKL190W, strain CNB1, stronger effect = lower value 0.985 | S. cerevisiae deletion strains, locus YKR001C, strain vps1, stronger effect = lower value 0.978 | S. cerevisiae deletion strains, locus YLR039C, strain RIC1, stronger effect = lower value 1 | S. cerevisiae deletion strains, locus YLR058C, strain SHM2, stronger effect = lower value 0.984 | S. cerevisiae deletion strains, locus YLR102C, strain apc9, stronger effect = lower value 0.979 | S. cerevisiae deletion strains, locus YLR113W, strain HOG1, stronger effect = lower value 1.02 | S. cerevisiae deletion strains, locus YLR262C, strain YPT6, stronger effect = lower value 0.996 | S. cerevisiae deletion strains, locus YLR268W, strain sec22, stronger effect = lower value 0.955 | S. cerevisiae deletion strains, locus YLR330W, strain CHS5, stronger effect = lower value 1.01 | S. cerevisiae deletion strains, locus YLR342W, strain FKS1 (second series), stronger effect = lower value 1.01 | S. cerevisiae deletion strains, locus YLR371W, strain rom2, stronger effect = lower value 0.986 | S. cerevisiae deletion strains, locus YLR418C, strain cdc73, stronger effect = lower value 0.941 | S. cerevisiae deletion strains, locus YML016C, strain PPZ1, stronger effect = lower value 1 | S. cerevisiae deletion strains, locus YML032C, strain rad52, stronger effect = lower value 0.973 | S. cerevisiae deletion strains, locus YML124C, strain tub3, stronger effect = lower value 0.989 | S. cerevisiae deletion strains, locus YMR078C, strain ctf18, stronger effect = lower value 0.995 | S. cerevisiae deletion strains, locus YMR223W, strain ubp8, stronger effect = lower value 0.999 | S. cerevisiae deletion strains, locus YMR263W, strain SAP30, stronger effect = lower value 0.974 | S. cerevisiae deletion strains, locus YMR307W, strain GAS1, stronger effect = lower value 1.08 | S. cerevisiae deletion strains, locus YNL067W, strain RPL9B, stronger effect = lower value 0.964 | S. cerevisiae deletion strains, locus YNL128W, strain TEP1, stronger effect = lower value 0.974 | S. cerevisiae deletion strains, locus YNL153C, strain GIM3, stronger effect = lower value 0.973 | S. cerevisiae deletion strains, locus YNL183C, strain NPR1, stronger effect = lower value 0.97 | S. cerevisiae deletion strains, locus YNL233W, strain BNI4, stronger effect = lower value 1 | S. cerevisiae deletion strains, locus YNL250W, strain rad50, stronger effect = lower value 0.973 | S. cerevisiae deletion strains, locus YNL271C, strain bni1, stronger effect = lower value 0.988 | S. cerevisiae deletion strains, locus YNL298W, strain CLA4, stronger effect = lower value 0.978 | S. cerevisiae deletion strains, locus YNL307C, strain MCK1, stronger effect = lower value 0.998 | S. cerevisiae deletion strains, locus YNL322C, strain KRE1, stronger effect = lower value 0.978 | S. cerevisiae deletion strains, locus YNR052C, strain pop2, stronger effect = lower value 0.987 | S. cerevisiae deletion strains, locus YOL006C, strain TOP1, stronger effect = lower value 0.849 | S. cerevisiae deletion strains, locus YOL012C, strain htz1 0.787 | S. cerevisiae deletion strains, locus YOL147C, strain pex11, stronger effect = lower value 0.987 | S. cerevisiae deletion strains, locus YOR061W, strain CKA2, stronger effect = lower value 0.969 | S. cerevisiae deletion strains, locus YOR136W, strain idh2, stronger effect = lower value 0.992 | S. cerevisiae deletion strains, locus YOR144C, strain elg1, stronger effect = lower value 0.976 | S. cerevisiae deletion strains, locus YOR184W, strain ser1, stronger effect = lower value 0.996 | S. cerevisiae deletion strains, locus YOR231W, strain MKK1, stronger effect = lower value 0.921 | S. cerevisiae deletion strains, locus YOR316C, strain cot1, stronger effect = lower value 0.979 | S. cerevisiae deletion strains, locus YPL055C, strain LGE1, stronger effect = lower value 0.955 | S. cerevisiae deletion strains, locus YPL256C, strain CLN2, stronger effect = lower value 1.01 | S. cerevisiae deletion strains, locus YPR119W, strain clb2, stronger effect = lower value 0.994 | S. cerevisiae deletion strains, locus YPR141C, strain kar3, stronger effect = lower value 0.967 | S. cerevisiae deletion strains, locus YPR163C, strain tif3, stronger effect = lower value 0.988 | S. cerevisiae deletion strains, locus YPR167C, strain met16, stronger effect = lower value 0.968 | S. cerevisiae deletion strains, strain wtn01, stronger effect = lower value 0.961 | S. cerevisiae strains, strain wild type, stronger effect = lower value 0.99
